Records with an inconclusive call do not appear. Active and inactive are the calls of the source. Rule for the calls, unless noted: active = hit-call score of the fitted dose curve at least 0.9, where 1 is the maximum; inactive = score below 0.9.
Columns and labels:
[1] = read-out: E-selectin (Homo sapiens) (UniProt P16581); test: BSK_3C_Eselectin: BioMAP Diversity Plus: 3C Assay for Eselectin Biomarker Activity (AID 2283015); details: primary human endothelial cells (HUVEC); actives raise or lower the signal
In short: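 Primary human umbilical vein endothelial cells (3C system), read 24 h after compound addition; E-selectin measured by ELISA. Bidirectional curve fitting against DMSO baseline; cytotoxicity by parallel SRB total-protein staining.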

[2] = read-out: Interleukin-1 alpha (IL1a), IL1A (gene 3552); test: BSK_BE3C_IL1a: BioMAP Diversity Plus: BE3C Assay for Interleukin-1 alpha (IL1a) Biomarker Activity (AID 2283016); details: primary human bronchial epithelial cells; actives raise or lower the signal
In short: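 BE3C primary human bronchial epithelium; cpd 24 h; IL-1a by ELISA; bidirectional fit vs DMSO; parallel SRB (0.1% SRB, 10% TCA fix, 560 nm) for cytotoxicity.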

[3] = read-out: Monocyte Chemoattractant Protein-1 (MCP1), CCL2 (gene 6347); test: BSK_3C_MCP1: BioMAP Diversity Plus: 3C Assay for Monocyte Chemoattractant Protein-1 (MCP1) Biomarker Activity (AID 2283017); details: primary human endothelial cells (HUVEC); actives raise or lower the signal
In short: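 Human umbilical vein endothelial cells (3C system) exposed to chemicals for 24 h; MCP-1 quantified by ELISA against the DMSO baseline with bidirectional fitting, and parallel SRB staining used to assess cytotoxicity.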

[4] = read-out: Monocyte Chemoattractant Protein-1 (MCP1), CCL2 (gene 6347); test: BSK_4H_MCP1: BioMAP Diversity Plus: 4H Assay for Monocyte Chemoattractant Protein-1 (MCP1) Biomarker Activity (AID 2283018); details: primary human endothelial cells (HUVEC); actives raise or lower the signal
In short: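 ELISA read-out of MCP-1 from human vascular endothelial primary cells taken at 24 hours after compound exposure. Activity was fitted in both directions relative to DMSO, which served as negative control.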

[5] = read-out: Human Leukocyte Antigen - DR isotype (HLADR), HLA-DRA (gene 3122); test: BSK_3C_HLADR: BioMAP Diversity Plus: 3C Assay for Human Leukocyte Antigen - DR isotype (HLADR) Biomarker Activity (AID 2283019); details: primary human endothelial cells (HUVEC); actives raise or lower the signal
In short: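 HUVEC monoculture, HLA-DR measured by ELISA 24 h after chemical dosing. Fitted bidirectionally against DMSO baseline; parallel SRB staining assessed cytotoxicity, with 3C proliferation read by SRB at 48 h.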

[6] = read-out: Interleukin-8 (IL8), CXCL8 (gene 3576); test: BSK_3C_IL8: BioMAP Diversity Plus: 3C Assay for Interleukin-8 (IL8) Biomarker Activity (AID 2283020); details: primary human endothelial cells (HUVEC); actives raise or lower the signal
In short: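 ELISA read-out of IL-8 from human umbilical vein endothelium, measured 24 h after chemical dosing. Activity is expressed relative to DMSO negative control, with both increases and decreases fitted.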

[7] = read-out: Monokine induced gamma interferon (MIG), CXCL9 (gene 4283); test: BSK_3C_MIG: BioMAP Diversity Plus: 3C Assay for Monokine induced gamma interferon (MIG) Biomarker Activity (AID 2283021); details: primary human endothelial cells (HUVEC); actives raise or lower the signal
In short: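 Read-out is ELISA detection of MIG on human umbilical vein endothelial cells, taken 24 h after dosing. Gain or loss of signal was scored relative to DMSO controls using bidirectional curve fitting.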

[8] = target: human Vitamin D Receptor (VDR), VDR (gene 7421) (UniProt P11473); test: ATG_VDR_TRANS: Attagene TRANS-FACTORIAL HepG2 Assay for human Vitamin D Receptor (VDR) (AID 2283022; active = hit-call score of the fitted dose curve at least 0.9, where 1 is the maximum)
Sequence of human Vitamin D Receptor (VDR), VDR (gene 7421) (P11473 whole entry, looked up, the tested form may be a part): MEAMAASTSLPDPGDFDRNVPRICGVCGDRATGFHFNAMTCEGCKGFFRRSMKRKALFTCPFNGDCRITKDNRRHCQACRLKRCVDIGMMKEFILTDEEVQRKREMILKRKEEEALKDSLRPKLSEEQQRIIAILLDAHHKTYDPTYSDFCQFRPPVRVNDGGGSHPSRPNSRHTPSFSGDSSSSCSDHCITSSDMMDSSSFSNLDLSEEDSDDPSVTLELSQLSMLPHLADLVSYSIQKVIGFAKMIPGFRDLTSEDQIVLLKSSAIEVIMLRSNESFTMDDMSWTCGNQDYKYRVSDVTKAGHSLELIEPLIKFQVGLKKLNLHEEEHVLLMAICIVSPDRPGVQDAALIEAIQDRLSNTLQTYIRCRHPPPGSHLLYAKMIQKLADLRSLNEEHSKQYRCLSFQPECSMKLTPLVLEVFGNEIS
In short: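 HepG2 cells were transiently transfected with GAL4-UAS reporter units and a chimeric VDR-Gal4 construct, then dosed for 24 hours. Reporter mRNA was quantified by RT-PCR, fluorescent labeling, HpaI digestion and capillary electrophoresis; gain of signal analysed vs DMSO.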

[9] = BSK_3C_SRB: Viability Assessment in the BioMAP Diversity Plus: 3C Assay (AID 2283023); details: primary human endothelial cells (HUVEC);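 note: fitted both ways against DMSO so a hit may be signal rise or drop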
In short: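 Human umbilical vein endothelial cells in the 3C system, treated 24 h. Total protein measured by 0.1% sulforhodamine B staining after 10% TCA fixation, read at 560 nm; bidirectional fit versus DMSO.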

[10] = read-out: Matrix Metallopeptidase 1 (MMP1), MMP1 (gene 4312); test: BSK_BE3C_MMP1: BioMAP Diversity Plus: BE3C Assay for Matrix Metallopeptidase 1 (MMP1) Biomarker Activity (AID 2283024); details: primary human bronchial epithelial cells; actives raise or lower the signal
In short: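 Human bronchial epithelial cells (BE3C system) exposed to compound for 24 h; MMP1 then quantified by ELISA. Activity was fitted in both directions relative to DMSO.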

[11] = BSK_3C_Vis: BioMAP Diversity Plus: 3C Assay for Morphology Visualization (AID 2283025); details: primary human endothelial cells (HUVEC);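 note: fitted both ways so gain or loss versus DMSO counts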;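 for AC50: light microscopy image of cell morphology used as background control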
In short: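 Chemicals were added to primary human umbilical vein endothelium, cells were incubated 24 h, and morphology was then visualized by light microscopy. Gain or loss of signal was fitted bidirectionally relative to DMSO.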

[12] = read-out: Pselectin, SELP (gene 6403); test: BSK_4H_Pselectin: BioMAP Diversity Plus: 4H Assay for Pselectin Biomarker Activity (AID 2283026); details: primary human endothelial cells (HUVEC); actives raise or lower the signal
In short: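 ELISA read-out of P-selectin on human umbilical vein endothelium after 24 h of dosing. Values derive from bidirectional fitting relative to DMSO. Parallel SRB protein staining flagged overt cytotoxicity.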

[13] = BSK_BE3C_SRB: Viability Assessment in the BioMAP Diversity Plus: BE3C Assay (AID 2283028); details: primary human bronchial epithelial cells;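 for AC50: fitted both ways so AC50 may mark signal gain or loss versus DMSO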
In short: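 Human bronchial epithelial primary cells in confluent culture, 24 h after chemical dosing; total protein by 0.1% SRB staining after 10% TCA fixation, read at 560 nm. Bidirectional fitting versus DMSO baseline.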

[14] = read-out: Thrombomodulin, THBD (gene 7056); test: BSK_3C_Thrombomodulin: BioMAP Diversity Plus: 3C Assay for Thrombomodulin Biomarker Activity (AID 2283029); details: primary human endothelial cells (HUVEC); actives raise or lower the signal
In short: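 Read-out is ELISA of thrombomodulin on human umbilical vein endothelium 24 h after chemical dosing. Gain or loss of signal is scored relative to DMSO. Overt cytotoxicity is checked in parallel cultures by sulforhodamine B staining.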

[15] = read-out: Urokinase-type plasminogen activator receptor (uPAR), PLAUR (gene 5329); test: BSK_4H_uPAR: BioMAP Diversity Plus: 4H Assay for Urokinase-type plasminogen activator receptor (uPAR) Biomarker Activity (AID 2283030); details: primary human endothelial cells (HUVEC); actives raise or lower the signal
In short: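 Human umbilical vein endothelial cells in the 4H system, 24 h after chemical dosing. Cell-surface uPAR measured by ELISA, fitted in both directions versus DMSO; cytotoxicity checked by SRB total protein in parallel cultures.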

[16] = read-out: Vascular endothelial growth factor receptor 2 (Homo sapiens) (UniProt P35968); test: BSK_4H_VEGFRII: BioMAP Diversity Plus: 4H Assay for Vascular endothelial growth factor receptor 2 (VEGFR2) Biomarker Activity (AID 2283031); details: primary human endothelial cells (HUVEC); actives raise or lower the signal;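 for AC50: cell-surface VEGFR2 protein level quantified by ELISA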
In short: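 Primary human umbilical vein endothelial cells (4H system), 24 h exposure; cell-surface VEGFR2 measured by ELISA. Bidirectional fitting versus DMSO; cytotoxicity checked in parallel by SRB total-protein staining.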

[17] = read-out: Vascular cell adhesion molecule 1 (VCAM1), VCAM1 (gene 7412); test: BSK_4H_VCAM1: BioMAP Diversity Plus: 4H Assay for Vascular cell adhesion molecule 1 (VCAM1) Biomarker Activity (AID 2283033); details: primary human endothelial cells (HUVEC); actives raise or lower the signal
In short: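 ELISA read-out of VCAM-1 on human umbilical vein endothelium 24 hours after chemical dosing; gain or loss of signal was fitted relative to DMSO, with sulforhodamine B staining of parallel cultures flagging overt cytotoxicity.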

[18] = read-out: Interferon-gamma inducible Protein 10 (IP10), CXCL10 (gene 3627); test: BSK_BE3C_IP10: BioMAP Diversity Plus: BE3C Assay for Interferon-gamma inducible Protein 10 (IP10) Biomarker Activity (AID 2283034); details: primary human bronchial epithelial cells; actives raise or lower the signal
In short: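 Chemical is dosed onto human lung bronchial epithelial primary cells, cultures are incubated 24 h, and IP-10 is then quantified by ELISA. Gain or loss of signal is fitted in both directions relative to DMSO.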

[19] = read-out: Human Leukocyte Antigen - DR isotype (HLADR), HLA-DRA (gene 3122); test: BSK_BE3C_HLADR: BioMAP Diversity Plus: BE3C Assay for Human Leukocyte Antigen - DR isotype (HLADR) Biomarker Activity (AID 2283032); details: primary human bronchial epithelial cells; actives raise or lower the signal
In short: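 ELISA read-out of HLA-DR on human lung bronchial epithelial primary cells, measured 24 h post-dosing. Both increases and decreases were scored relative to DMSO vehicle.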

[20] = BSK_4H_SRB: Viability Assessment in the BioMAP Diversity Plus: 4H Assay (AID 2283027); details: primary human endothelial cells (HUVEC);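 note: cells exposed to compound for 24 h before staining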;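 for AC50: curves fitted both ways versus DMSO so AC50 may be loss or gain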
In short: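 Absorbance at 560 nm of SRB-stained total protein served as the viability read-out in confluent primary human umbilical vein endothelium 24 h after chemical treatment. Curves were fitted bidirectionally against DMSO as negative control.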

Measured: AC50

Sequence of E-selectin (Homo sapiens) (P16581 whole entry, looked up): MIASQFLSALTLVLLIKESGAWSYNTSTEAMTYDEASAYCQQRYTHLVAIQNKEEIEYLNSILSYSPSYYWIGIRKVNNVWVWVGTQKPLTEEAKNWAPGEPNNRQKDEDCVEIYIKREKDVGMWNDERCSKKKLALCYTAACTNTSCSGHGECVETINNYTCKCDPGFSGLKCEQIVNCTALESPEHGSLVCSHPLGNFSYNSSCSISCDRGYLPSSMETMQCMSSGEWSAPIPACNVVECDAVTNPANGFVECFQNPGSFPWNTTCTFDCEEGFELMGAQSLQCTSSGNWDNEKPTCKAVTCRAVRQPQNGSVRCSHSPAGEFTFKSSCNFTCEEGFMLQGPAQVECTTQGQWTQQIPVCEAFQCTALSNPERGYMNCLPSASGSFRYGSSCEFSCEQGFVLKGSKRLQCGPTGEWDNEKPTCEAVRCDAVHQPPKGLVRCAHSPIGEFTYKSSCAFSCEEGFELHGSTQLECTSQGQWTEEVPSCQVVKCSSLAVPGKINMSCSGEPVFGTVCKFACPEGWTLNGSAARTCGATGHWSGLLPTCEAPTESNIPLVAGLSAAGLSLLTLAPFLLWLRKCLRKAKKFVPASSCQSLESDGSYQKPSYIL

CC1(C)C(=O)N(Br)C(=O)N1Br
not listed: [19] | [20]
inactive: all other assays above

CN(C)c1ccc(Cc2ccc(N(C)C)cc2)cc1
active: [5] 31.8 µM | [6] 20 µM | [10] 12.6 µM | [12] 32.8 µM | [18] 28.8 µM
not listed: [11] | [19] | [20]
inactive: all other assays above

CC(=O)OC[C@H]1O[C@@](COC(C)=O)(O[C@H]2O[C@H](COC(C)=O)[C@@H](OC(C)=O)[C@H](OC(C)=O)[C@H]2OC(C)=O)[C@@H](OC(C)=O)[C@@H]1OC(C)=O
not listed: [20]
inactive: all other assays above

COC(=O)c1c(Cl)c(Cl)c(C(=O)OC)c(Cl)c1Cl
not listed: [4] | [8] | [11]
inactive: all other assays above

CN(C)c1ccc(N=NS(=O)(=O)O)cc1
active: [17] 8.31 µM
not listed: [4] | [11] | [19]
inactive: all other assays above

CC(=O)OCCC(C)C
not listed: [4] | [8] | [20]
inactive: all other assays above

Cc1[nH]cnc1C[C@H]1CCc2c(C)c3ccccc3n2C1=O
active: [3] 27.5 µM | [4] 22.9 µM | [5] 29.4 µM | [6] 22.4 µM | [9] 26 µM | [11] 18.4 µM | [12] 21.4 µM | [15] 22.5 µM | [17] 28.9 µM
not listed: [2] | [20]
inactive: all other assays above

CCC(C)(C)C(=O)O[C@H]1C[C@@H](C)C=C2C=C[C@H](C)[C@H](CC[C@@H]3C[C@@H](O)CC(=O)O3)[C@H]21
active: [1] 30.2 µM | [2] 33.1 µM | [3] 18.6 µM | [5] 25.8 µM | [6] 26.5 µM | [9] 3.97 µM | [10] 31.9 µM | [11] 20 µM | [13] 36.1 µM | [14] 0.526 µM | [15] 20 µM | [16] 26.9 µM | [17] 29.9 µM | [18] 34.1 µM
inactive: [7] | [12]

Cc1ccc(O)cc1
not listed: [4] | [8] | [11] | [19]
inactive: all other assays above

O=c1[nH]c2ccc(S(=O)CCN3CCC(Cc4ccc(F)cc4)CC3)cc2o1 (configuration not stated)
active: [4] 4.88 µM | [20] 3.97 µM | [15] 12.8 µM | [17] 15.3 µM
not listed: [2] | [19]
inactive: all other assays above

Nc1cccc(N)c1
not listed: [2] | [19]
inactive: all other assays above

CCOCCO
not listed: [4] | [8] | [20]
inactive: all other assays above

CC(=O)c1ccc2c(c1)[C@H](NC(=O)c1ccc(F)cc1)[C@@H](O)C(C)(C)O2
not listed: [4] | [8] | [11]
inactive: all other assays above

O=C(OC[C@H]1O[C@@H](OC(=O)c2cc(O)c(O)c(OC(=O)c3cc(O)c(O)c(O)c3)c2)[C@H](OC(=O)c2cc(O)c(O)c(OC(=O)c3cc(O)c(O)c(O)c3)c2)[C@@H](OC(=O)c2cc(O)c(O)c(OC(=O)c3cc(O)c(O)c(O)c3)c2)[C@@H]1OC(=O)c1cc(O)c(O)c(OC(=O)c2cc(O)c(O)c(O)c2)c1)c1cc(O)c(O)c(OC(=O)c2cc(O)c(O)c(O)c2)c1
active: [2] 7.85 µM | [3] 9.09 µM | [5] 9.13 µM | [9] 9.7 µM | [10] 10.8 µM | [12] 6.1 µM | [15] 3.15 µM | [17] 9.44 µM | [18] 9.85 µM
inactive: [1] | [6] | [7] | [11] | [20] | [13] | [14] | [16]

From PubChem BioAssay (EPA / NIEHS)
